Test results taken from PubChem BioAssay (NCATS).
“And” between values parts separate entries of the source, which are not always exact repeats. Equal entries are not always repeated. Inconclusive results are not listed. Unmarked numbers belong to inactive results. Calls follow the shape of the dose curve; as a rule, active = well fitted curve in the direction sought with a large enough effect in the signal ratio, with a control signal flat; inconclusive = small, poorly fitted or top-dose-only effect, or a change in a side signal; inactive = no such curve, though single readings can be large or run the other way; the % refers to the signal ratio.

biological target: Glucocorticoid receptor (Homo sapiens) (UniProt P04150); experiment: qHTS assay for small molecule agonists of glucocorticoid receptor signaling (AID 588532); settings: HeLa MMTV-bla, beta-lactamase ratio, agonist, 18 h; active compounds read high; percent of dexamethasone control, DMSO zero
Excerpt: NIH Chemical Genomics Center [NCGC] U.S. Environmental Protection Agency [EPA] National Institutes of Environmental Health Sciences [NIEHS] National Toxicology Program [NTP] NCGC Assay Overview The Glucocorticoid receptor (GR), a nuclear receptor subfamily member and its natural ligands includes […] etc. The GR is a validated drug target for inflammation. GR ligands such as dexamethasone are clinically available as anti-inflammatory drugs. Glucocorticoids implicate role in carbohydrate, protein and lipid metabolisms and programmed cell death. They are also a component of many chemotherapy regimens for the treatment of leukemias, lymphomas, and myelomas because of their role in the induction of apoptosis.
NCGC Assay Protocol Summary Using a beta-lactamase reporter-gene under control of glucocorticoid response element (GRE), a cell-based assay [CellSensor MMTV-bla HeLa cell line assay developed by Invitrogen] was used to measure GR ligands signaling. CellSensor MMTV-bla HeLa cells were used with assay medium containing 1% charcoal/dextran treated FBS, 0.1 mM NEAA, 1 mM sodium pyruvate and 25mM HEPES. The assay was performed in clear bottom black Greiner 1536-well plates. Dexamethasone and Mifepristine were used in the screen as agonist and antagonist positive controls respectively. Library compounds were measured for their ability to stimulate the reporter gene activity. Compounds were screened in a titration series in 1536-well format. The fluorescence intensity (405 nm excitation, 460/530 nm emission) was measured using an EnVision plate reader. Data was normalized relative to Dexamethasone control (0.1 uM, 100%), and DMSO only wells (basal, 0%). Concentration-response titration points for each compound were fitted to the Hill equation yielding concentrations of half-maximal stimulation (EC50) and maximal response (efficacy) values. qHTS protocol for GR beta-lactamase assay in agonist mode [Step] [Parameter] [Value] [Description] 1. Reagent; 6 uL; 1500 cells/well 2. Incubation; 37 C for 3-5 hrs 3. Compounds; 23 nL; 0.59 nM to 92 uM 4. Controls (Dexamethasone); 23 nL, - One column with dose response, start 4.6uM, 1:3 dilutions in duplicates - Final concentrations of 0.1 uM and 2 nM in two columns 5. Incubation; 37 C for 18 hrs 6. Detection reagent; 1 uL of CCF4-dye 7. Incubation; RT for 2 hrs 8. Detection; Fluorescence; Envision plate reader

Chain of Glucocorticoid receptor (Homo sapiens) (P04150 whole entry, looked up): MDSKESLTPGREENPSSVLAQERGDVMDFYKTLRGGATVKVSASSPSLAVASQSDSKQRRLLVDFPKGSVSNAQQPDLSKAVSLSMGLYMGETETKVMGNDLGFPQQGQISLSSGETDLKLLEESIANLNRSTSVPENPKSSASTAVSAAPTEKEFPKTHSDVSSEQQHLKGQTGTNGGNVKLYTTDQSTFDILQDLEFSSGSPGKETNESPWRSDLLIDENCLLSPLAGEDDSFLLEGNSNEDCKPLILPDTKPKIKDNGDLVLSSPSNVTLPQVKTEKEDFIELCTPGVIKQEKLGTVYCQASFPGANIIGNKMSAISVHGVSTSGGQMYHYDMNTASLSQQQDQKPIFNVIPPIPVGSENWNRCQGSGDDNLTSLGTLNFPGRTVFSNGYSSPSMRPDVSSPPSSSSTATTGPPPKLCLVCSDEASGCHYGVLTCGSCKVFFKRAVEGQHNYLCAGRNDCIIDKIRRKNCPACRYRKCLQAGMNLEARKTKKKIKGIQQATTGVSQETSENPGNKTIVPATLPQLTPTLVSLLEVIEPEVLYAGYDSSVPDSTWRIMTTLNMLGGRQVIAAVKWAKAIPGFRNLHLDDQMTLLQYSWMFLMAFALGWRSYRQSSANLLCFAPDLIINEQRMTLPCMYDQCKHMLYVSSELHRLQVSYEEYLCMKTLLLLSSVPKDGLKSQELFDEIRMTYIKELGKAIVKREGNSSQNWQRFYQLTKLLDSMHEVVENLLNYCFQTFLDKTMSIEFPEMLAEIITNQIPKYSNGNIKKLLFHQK

| SMILES | activation |
| --- | --- |
| O=C(O)c1ccc([N+](=O)[O-])cc1 | 3.87% and 0.51% |
| Nc1cnn([C@@H]2O[C@H](CO)[C@@H](O)[C@H]2O)c(=O)n1 | -5.2% |
| CCCCC(CC)COC(=O)COc1ccc(Cl)cc1Cl (stereo not given) | -3.61% and -5.37% |
| CC(=O)OC1CC(C)OC(C)O1 (stereo not given) | 0.225% and -13.7% |
| c1ccc(CSCc2ccccc2)cc1 | -4.65% |
| O=[N+]([O-])c1cc(Cl)c(Cl)c(Cl)c1Cl | 0.473% |
| C=C1CC[C@H](O)C/C1=C/C=C1\CCC[C@]2(C)[C@@H]([C@H](C)CCCC(C)C)CC[C@@H]12 | -3.67% |
| Cc1ccccc1OCC1CO1 (stereo not given) | -5.02% |
| CCN(CC)c1ccc(N)cc1 | 8.72% |
| C=CC(=O)OCCCCCCOC(=O)C=C | -0.42% and -1.5% |
| O=c1[nH]ncc2ccccc12 | -0.672% |
| Nc1ccc(N=Nc2ccccc2)c(N)c1 | -4.54% |
| CCCCCCCCC1CO1 (stereo not given) | -2.27% |
| O=C(OCc1ccccc1)c1ccccc1O | -2.46% and -9.77% |
| COc1ccc([N+](=O)[O-])cc1N | 2.11% and 1.38% |
| CC(C)(C)C(=O)C1C(=O)c2ccccc2C1=O | -3.45% |
| CCC(Cl)CC(Cl)C(Cl)C(Cl)C(Cl)C(C)Cl (stereo not given) | 4.73% |
| Brc1ccc(-c2ccccc2)cc1 | -2.59% |
| Nc1cc(C(=O)O)c(O)c(S(=O)(=O)O)c1 | 1.03% |
| S=C(NC1CCCCC1)NC1CCCCC1 | 9% |

| SMILES | activation |
| --- | --- |
| O=C=Nc1ccc(Cl)c(Cl)c1 | 5.86% |
| CC(C)S | 2.41% |
| Cc1ccc(N)cc1[N+](=O)[O-] | 0.881% |
| Nc1ccc2c(c1)C(=O)c1ccccc1C2=O | -3.44% and 1.5% |
| C=CC(C)(O)CCCC(C)CCCC(C)CCCC(C)C (stereo not given) | 1.44% |
| c1ccc2c(c1)ccc1ccccc12 | 3.65% and 10.6% |
| OC1CCCCC1 | -3.35% |
| CC(=O)OC(C(=O)c1ccccc1)c1ccccc1 (stereo not given) | 8.92% |
| CCCCCCc1ccc(-c2ccc(C#N)cc2)cc1 | -6.81% |
| CC/C=C/C/C=C/C/C=C/CCCCCCCC(=O)OCC | -2.85% |
| O=C1OC(=O)c2ccccc21 | 8.87% |
| C[Si](C)(C)Cl | 10.5% |
| CC(CCC(=O)O)(c1ccc(O)cc1)c1ccc(O)cc1 | 3.51% and -3.34% |
| CC(=O)CC(=O)Nc1ccccc1 | -8.89% |
| NC(=O)c1ccc([N+](=O)[O-])cc1 | 1.08% |
| CCCCCCCCOc1ccc(C(=O)O)cc1 | -4.25% |
| Cc1c(C(=O)O)c(O)cc2c1C(=O)c1c(O)c([C@H]3O[C@H](CO)[C@@H](O)[C@H](O)[C@H]3O)c(O)c(O)c1C2=O | -7.96% |
| Cc1c(N)cccc1Cl | -4.07% |
| CCCCNCC | -12.1% |
| CC(C)OCC1CO1 (stereo not given) | -3.64% |
